Columns and labels:
Test in all cases: log2 ratio of Biotin-Ahx-Ub-VS probe labelling (fragment/DMSO); higher = less target engagement (more negative = stronger competition), active = hit call of the paper (q ≤ 0.05, log2 ratio ≤ -1)
Conditions in all cases: compound concentration: 200 uM; treatment time: 3 h
[1] = target: T1, USP19 (UniProt O94966)
T1 sequence (whole entry): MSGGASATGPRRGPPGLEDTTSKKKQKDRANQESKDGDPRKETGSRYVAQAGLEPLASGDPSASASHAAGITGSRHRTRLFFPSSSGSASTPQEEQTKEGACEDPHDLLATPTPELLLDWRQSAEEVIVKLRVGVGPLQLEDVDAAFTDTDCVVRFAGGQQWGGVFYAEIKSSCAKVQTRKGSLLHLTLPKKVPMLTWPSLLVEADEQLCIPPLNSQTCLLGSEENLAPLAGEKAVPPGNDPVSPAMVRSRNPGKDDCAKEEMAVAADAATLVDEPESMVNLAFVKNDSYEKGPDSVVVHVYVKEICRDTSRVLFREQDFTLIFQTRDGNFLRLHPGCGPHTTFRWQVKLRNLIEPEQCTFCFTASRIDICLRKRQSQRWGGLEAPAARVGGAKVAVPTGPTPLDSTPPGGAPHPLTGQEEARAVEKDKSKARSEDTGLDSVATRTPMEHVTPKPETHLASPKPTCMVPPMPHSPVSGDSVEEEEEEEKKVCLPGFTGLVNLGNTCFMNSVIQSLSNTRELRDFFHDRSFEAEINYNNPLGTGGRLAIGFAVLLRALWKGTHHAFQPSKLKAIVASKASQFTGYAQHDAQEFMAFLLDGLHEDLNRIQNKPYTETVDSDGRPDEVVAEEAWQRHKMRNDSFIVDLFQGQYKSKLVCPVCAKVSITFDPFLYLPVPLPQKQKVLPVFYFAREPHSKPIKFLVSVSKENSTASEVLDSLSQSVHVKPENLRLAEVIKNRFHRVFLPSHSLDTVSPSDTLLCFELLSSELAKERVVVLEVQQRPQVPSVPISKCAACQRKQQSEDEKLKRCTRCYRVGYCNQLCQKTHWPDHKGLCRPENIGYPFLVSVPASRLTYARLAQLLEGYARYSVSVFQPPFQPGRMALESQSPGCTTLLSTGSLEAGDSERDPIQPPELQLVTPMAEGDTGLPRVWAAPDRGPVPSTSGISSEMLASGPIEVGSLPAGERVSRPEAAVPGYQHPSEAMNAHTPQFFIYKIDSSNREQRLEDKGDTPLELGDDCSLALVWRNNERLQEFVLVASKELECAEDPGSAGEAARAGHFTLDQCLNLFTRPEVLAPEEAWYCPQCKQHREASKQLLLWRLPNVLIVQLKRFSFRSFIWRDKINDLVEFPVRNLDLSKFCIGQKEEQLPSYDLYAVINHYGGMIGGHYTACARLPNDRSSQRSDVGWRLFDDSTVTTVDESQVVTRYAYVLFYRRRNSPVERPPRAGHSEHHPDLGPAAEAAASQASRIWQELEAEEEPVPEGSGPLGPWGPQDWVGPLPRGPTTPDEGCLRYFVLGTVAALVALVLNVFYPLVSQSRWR
How it was run: (§1)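 Each value is an average log2 ratio of fragment to vehicle, tested by unpaired t-test. The underlying Spectronaut label-free quantities were global-median-normalised, and only proteins with ≥2 unique peptides were included. Triplicate HEK293T lysate samples (495 µg) were exposed to fragment at 200 µM or vehicle for 3 h, then to Biotin-Ahx-Ub-VS at 0.5 µM final for 1 h, before NeutrAvidin enrichment of labelled DUBs, LysC and trypsin digestion, and diaPASEF LC-MS/MS.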

[2] = target: USP24 (UniProt Q9UPU5)
How it was run: as §1

[3] = target: T2, USP25 (UniProt Q9UHP3)
T2 sequence (whole entry): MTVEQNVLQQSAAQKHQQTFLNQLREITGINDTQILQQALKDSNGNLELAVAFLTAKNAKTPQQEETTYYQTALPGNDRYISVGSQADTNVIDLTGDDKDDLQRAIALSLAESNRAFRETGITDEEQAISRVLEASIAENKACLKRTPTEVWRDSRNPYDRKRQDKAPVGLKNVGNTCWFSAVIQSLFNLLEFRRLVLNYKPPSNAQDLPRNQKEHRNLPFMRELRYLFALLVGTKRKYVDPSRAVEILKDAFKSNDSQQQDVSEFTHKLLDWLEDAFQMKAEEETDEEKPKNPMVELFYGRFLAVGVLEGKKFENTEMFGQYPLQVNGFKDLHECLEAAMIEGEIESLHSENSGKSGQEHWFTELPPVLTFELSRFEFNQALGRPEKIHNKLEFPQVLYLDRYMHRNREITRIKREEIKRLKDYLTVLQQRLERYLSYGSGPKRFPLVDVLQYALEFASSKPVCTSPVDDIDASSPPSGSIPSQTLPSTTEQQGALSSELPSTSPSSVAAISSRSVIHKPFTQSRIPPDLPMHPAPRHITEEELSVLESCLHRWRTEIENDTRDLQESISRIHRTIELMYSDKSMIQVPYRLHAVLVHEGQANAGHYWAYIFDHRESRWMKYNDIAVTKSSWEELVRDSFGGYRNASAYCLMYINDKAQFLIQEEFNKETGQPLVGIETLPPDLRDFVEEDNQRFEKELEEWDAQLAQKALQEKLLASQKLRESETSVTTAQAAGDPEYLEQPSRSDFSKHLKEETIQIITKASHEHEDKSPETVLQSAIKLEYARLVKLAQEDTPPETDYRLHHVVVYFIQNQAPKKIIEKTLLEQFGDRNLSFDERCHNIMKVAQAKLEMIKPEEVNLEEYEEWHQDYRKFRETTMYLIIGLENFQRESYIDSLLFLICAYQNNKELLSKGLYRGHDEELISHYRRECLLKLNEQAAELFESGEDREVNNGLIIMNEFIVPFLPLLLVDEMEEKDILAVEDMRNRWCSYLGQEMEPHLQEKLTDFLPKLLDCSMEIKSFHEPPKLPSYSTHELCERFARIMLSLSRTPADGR
How it was run: as §1

[4] = target: T3, USP28 (UniProt Q96RU2)
T3 sequence (whole entry): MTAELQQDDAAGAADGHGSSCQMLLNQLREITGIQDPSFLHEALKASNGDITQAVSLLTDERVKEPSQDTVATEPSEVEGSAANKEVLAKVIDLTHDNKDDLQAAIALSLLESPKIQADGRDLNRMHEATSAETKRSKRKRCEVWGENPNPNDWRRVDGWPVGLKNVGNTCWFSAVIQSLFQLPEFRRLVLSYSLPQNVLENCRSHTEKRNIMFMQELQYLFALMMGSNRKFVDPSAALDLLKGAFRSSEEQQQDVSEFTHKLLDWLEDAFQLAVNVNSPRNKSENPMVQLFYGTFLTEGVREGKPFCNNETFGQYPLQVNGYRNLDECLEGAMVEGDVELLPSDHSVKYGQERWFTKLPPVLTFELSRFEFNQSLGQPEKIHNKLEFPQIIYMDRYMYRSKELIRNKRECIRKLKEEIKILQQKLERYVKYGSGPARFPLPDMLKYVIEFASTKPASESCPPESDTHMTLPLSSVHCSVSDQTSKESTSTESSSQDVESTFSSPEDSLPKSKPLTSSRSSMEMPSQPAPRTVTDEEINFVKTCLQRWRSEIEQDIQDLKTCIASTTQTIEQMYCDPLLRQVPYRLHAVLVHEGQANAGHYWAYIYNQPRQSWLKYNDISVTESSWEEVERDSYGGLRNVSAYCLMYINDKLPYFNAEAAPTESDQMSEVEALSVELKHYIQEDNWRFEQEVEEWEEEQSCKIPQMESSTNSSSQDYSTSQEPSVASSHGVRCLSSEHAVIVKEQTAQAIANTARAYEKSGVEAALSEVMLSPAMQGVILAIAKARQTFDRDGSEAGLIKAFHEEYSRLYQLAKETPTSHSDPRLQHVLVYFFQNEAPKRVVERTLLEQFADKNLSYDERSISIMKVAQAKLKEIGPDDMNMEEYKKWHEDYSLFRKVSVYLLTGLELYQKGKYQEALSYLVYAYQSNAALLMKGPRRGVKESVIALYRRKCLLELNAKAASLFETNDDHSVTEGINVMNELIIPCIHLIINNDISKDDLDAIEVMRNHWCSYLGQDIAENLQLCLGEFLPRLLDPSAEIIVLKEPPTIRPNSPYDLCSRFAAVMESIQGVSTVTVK
How it was run: as §1

Measured: log2 ratio of Biotin-Ahx-Ub-VS probe labelling

Chain of USP24 (Q9UPU5 whole entry): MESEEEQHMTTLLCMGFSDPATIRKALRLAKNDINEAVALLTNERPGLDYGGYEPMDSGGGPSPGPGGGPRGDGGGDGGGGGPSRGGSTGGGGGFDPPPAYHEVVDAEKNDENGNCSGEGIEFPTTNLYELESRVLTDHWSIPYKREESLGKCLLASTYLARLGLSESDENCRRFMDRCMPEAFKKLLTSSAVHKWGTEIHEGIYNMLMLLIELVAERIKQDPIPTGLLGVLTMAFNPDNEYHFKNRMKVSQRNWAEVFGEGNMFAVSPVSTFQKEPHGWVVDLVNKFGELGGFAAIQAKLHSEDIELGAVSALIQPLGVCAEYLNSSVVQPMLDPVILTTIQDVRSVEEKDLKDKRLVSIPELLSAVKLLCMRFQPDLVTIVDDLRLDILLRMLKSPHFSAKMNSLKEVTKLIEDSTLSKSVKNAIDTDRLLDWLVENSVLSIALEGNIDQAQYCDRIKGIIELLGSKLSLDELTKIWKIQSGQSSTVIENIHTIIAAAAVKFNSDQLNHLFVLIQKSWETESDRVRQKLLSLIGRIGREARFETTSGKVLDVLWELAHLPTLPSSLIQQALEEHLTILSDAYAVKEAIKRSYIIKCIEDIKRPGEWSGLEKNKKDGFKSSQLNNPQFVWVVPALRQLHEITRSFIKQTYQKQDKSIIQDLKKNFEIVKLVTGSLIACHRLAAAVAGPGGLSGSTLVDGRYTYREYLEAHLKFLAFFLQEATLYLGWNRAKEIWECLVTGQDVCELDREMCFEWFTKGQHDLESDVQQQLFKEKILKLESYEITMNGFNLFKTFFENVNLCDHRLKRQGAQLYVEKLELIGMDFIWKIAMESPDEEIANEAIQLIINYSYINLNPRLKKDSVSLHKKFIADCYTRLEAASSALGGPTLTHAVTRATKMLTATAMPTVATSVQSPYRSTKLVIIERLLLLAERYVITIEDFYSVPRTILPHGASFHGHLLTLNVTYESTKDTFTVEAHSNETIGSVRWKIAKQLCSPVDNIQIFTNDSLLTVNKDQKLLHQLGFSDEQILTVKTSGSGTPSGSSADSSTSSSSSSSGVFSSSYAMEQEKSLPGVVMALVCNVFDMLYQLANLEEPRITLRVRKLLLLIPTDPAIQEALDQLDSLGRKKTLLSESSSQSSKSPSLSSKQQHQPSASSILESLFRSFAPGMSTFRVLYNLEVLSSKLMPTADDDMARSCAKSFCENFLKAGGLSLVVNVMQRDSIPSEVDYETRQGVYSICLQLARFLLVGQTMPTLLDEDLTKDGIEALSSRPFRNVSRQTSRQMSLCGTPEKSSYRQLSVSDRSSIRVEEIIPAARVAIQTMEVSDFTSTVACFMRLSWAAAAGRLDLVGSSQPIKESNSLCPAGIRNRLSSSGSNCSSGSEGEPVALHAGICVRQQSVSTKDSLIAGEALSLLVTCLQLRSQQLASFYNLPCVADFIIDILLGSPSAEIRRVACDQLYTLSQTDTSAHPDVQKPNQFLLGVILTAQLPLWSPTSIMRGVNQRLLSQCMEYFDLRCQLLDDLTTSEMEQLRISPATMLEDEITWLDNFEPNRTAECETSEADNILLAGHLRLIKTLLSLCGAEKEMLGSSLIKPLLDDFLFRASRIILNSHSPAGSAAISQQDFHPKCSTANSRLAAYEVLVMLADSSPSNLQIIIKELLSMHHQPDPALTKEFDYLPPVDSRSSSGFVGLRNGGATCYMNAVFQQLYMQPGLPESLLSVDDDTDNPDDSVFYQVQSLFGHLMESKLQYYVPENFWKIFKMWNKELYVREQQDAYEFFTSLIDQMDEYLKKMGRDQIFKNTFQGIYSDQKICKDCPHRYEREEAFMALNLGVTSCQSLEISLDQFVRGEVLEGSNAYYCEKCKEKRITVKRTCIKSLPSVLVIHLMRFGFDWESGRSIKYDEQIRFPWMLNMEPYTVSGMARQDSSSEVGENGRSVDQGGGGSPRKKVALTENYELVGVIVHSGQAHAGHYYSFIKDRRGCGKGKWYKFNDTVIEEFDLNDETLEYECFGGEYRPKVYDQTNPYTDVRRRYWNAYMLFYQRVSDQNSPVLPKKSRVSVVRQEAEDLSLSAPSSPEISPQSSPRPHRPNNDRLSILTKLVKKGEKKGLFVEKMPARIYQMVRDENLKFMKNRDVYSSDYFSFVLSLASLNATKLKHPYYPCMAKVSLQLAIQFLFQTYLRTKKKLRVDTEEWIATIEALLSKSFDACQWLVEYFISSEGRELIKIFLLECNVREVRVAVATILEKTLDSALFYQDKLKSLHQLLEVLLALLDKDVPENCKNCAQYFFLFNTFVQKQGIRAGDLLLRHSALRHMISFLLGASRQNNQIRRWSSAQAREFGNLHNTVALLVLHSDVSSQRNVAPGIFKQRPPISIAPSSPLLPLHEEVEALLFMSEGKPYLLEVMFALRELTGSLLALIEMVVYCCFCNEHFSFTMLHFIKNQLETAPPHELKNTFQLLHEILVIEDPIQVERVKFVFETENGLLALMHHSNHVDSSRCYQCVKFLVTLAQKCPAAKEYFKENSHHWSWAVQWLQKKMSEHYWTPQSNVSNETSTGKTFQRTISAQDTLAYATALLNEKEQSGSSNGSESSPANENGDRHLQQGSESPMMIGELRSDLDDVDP

Cl.O=C(CCl)N1CCc2ncncc2C1
inactive: [1] -0.554 | [2] -0.491 | [3] -0.276 | [4] -0.582
